Records with an inconclusive call do not appear. Values without a mark were called inactive. The source made the active and inactive calls. Calls follow the shape of the dose curve; as a rule, active = well fitted curve in the direction sought with a large enough effect; inconclusive = small, poorly fitted or top-dose-only effect, or another doubt; inactive = no such curve, though single readings can be large; an effect the other way counts as inactive or inconclusive.

The source of these data is PubChem BioAssay (NCATS).
% is scaled to controls: 0 for no effect and ±100 for the full control effect.

Sequence of Ubiquitin carboxyl-terminal hydrolase 1 (Homo sapiens) (O94782 whole entry, looked up): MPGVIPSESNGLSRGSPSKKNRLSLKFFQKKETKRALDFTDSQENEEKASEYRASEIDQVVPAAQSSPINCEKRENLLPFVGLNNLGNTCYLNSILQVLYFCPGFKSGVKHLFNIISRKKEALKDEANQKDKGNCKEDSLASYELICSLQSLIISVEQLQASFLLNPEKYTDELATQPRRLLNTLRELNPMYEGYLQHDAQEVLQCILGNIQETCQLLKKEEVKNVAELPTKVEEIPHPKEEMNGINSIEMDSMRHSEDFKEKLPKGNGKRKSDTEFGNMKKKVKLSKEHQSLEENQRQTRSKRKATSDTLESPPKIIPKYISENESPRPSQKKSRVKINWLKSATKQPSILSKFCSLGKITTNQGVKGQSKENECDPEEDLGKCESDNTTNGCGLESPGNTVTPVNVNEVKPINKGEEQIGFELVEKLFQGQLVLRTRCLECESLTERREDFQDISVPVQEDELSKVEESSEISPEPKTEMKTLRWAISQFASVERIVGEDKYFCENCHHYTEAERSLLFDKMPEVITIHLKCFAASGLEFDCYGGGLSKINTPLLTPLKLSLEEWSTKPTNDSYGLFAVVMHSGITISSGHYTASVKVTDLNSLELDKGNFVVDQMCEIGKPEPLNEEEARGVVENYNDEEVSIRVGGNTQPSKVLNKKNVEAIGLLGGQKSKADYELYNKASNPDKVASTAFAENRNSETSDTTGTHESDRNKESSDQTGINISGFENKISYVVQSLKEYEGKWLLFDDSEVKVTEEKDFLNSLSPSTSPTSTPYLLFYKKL

For one experiment, the target named is Ubiquitin carboxyl-terminal hydrolase 1 (Homo sapiens) (UniProt O94782). The experiment can be described thus: Inhibitors of USP1/UAF1: Pilot qHTS (AID 504865).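 Also: rhodamine fluorescence freed from ubiquitin-rhodamine substrate followed over time; top concentration of the series differs between compounds; nearly all actives have a fitted effect of over 35% in size.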 As to conditions: purified USP1/UAF1, Ub-rhodamine cleavage fluorescence; series mostly up to 114 µM; activity change, negative = inhibition: at the top concentration. The gist of the method:
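Enzyme-free wells gave the negative control, while test wells held 1nM USP1/UAF1 preincubated with compound for 15 min at room temperature. Ub-Rho at 150nM final started the reaction, and fluorescence at 480/540 nm was recorded kinetically.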
Take `N[C@@H](Cc1cnc[nH]1)C(=O)O`: the Potency entry was “inactive”.
On the same count and under the same terms, the value for `Nc1cc(Cl)c(NC2=NCCN2)c(Cl)c1` was “inactive”; that for `CNCCC(Oc1ccccc1C)c1ccccc1` (stereo unspecified) was “inactive”.
In the case of `COc1cc2c(cc1OC)C(=O)C(CC1CCN(Cc3ccccc3)CC1)C2` (stereo unspecified), the “activity change, negative = inhibition” value is -4.73%.
As for `O=C1CCC(c2ccc(-n3ccnc3)cc2)=NN1`, the Potency result is “inactive”.
The same measure, in the same setting: the same measure for `C[C@@H]1C(=O)NC2=Nc3cccc(Cl)c3CN21`: “inactive”.
On the same count and under the same terms, the value for `C[N+]1(CCCCC[N+]2(C)CCCC2)CCCC1` was “inactive”; that for `CNCCC=C1c2ccccc2CCc2ccccc21` was “inactive”.
Still for that read-out and setting: the same measure for `C[C@]12CC[C@@H]3c4ccc(O)cc4CC[C@H]3[C@@H]1CC[C@@H]2O`: “inactive”; for `CC1(C)CCC(NC(=O)[C@@H](N)CCC(=O)O)CC1`: “inactive”; for `CC(C)COC(=O)OCN1C(=O)CN(CCN2CC(=O)N(COC(=O)OCC(C)C)C(=O)C2)CC1=O`: “inactive”.
Take `COc1cc(-c2ccc(=O)[nH]n2)ccc1OC(F)F`: the Potency result is “inactive”.
For `c1ccc(CNCCNCc2ccccc2)cc1`, the “activity change, negative = inhibition” value is 3.39%.

Tested on in a further experiment: not listed separately
The experiment in a line: qHTS for Inhibitors of ATXN expression: Validation of Cytotoxic Assay (AID 588349). The settings on record: cytotoxicity counter-screen for ATXN expression inhibitors, cell viability; series mostly up to 57.1 µM; activity change, negative = cytotoxicity: at the top concentration. The gist of the method:
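Cytotoxicity counter-screen: HEK293 cells exposed to compound titrations, 72 hr, 37 degrees C. Read-out is intracellular ATP (CellTiter Glo luminescence) as a viability measure.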
As to `N[C@@H](Cc1cnc[nH]1)C(=O)O`, the “activity change, negative = cytotoxicity” value was -11.1%.
`Nc1cc(Cl)c(NC2=NCCN2)c(Cl)c1`: the “activity change, negative = cytotoxicity” value was -15.7%.
Still for that read-out and setting: the same measure for `CNCCC(Oc1ccccc1C)c1ccccc1` (stereo unspecified): -29.5%; for `O=C1CCC(c2ccc(-n3ccnc3)cc2)=NN1`: 7.74%.
On to `C[C@@H]1C(=O)NC2=Nc3cccc(Cl)c3CN21`, for which the “activity change, negative = cytotoxicity” value is 10.9%.
On the same count and under the same terms, the value for `C[N+]1(CCCCC[N+]2(C)CCCC2)CCCC1` was -7.56%; that for `CC1(C)CCC(NC(=O)[C@@H](N)CCC(=O)O)CC1` was -11.9%; that for `CC(C)COC(=O)OCN1C(=O)CN(CCN2CC(=O)N(COC(=O)OCC(C)C)C(=O)C2)CC1=O` was -10.4%.

Tested on in another experiment: not listed separately
The experiment can be described thus: qHTS for Inhibitors of ATXN expression: Validation (AID 588378). Also: nearly all actives have a fitted effect of over 75% in size. Also: potency is read from the fitted curve at half-maximal effect. As to conditions: cell-based ATXN2 expression reporter assay, luminescence; series mostly up to 57.1 µM; activity change, negative = inhibition: at the top concentration. The method, boiled down: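 After a 2 h attachment and 24 h compound incubation, HEK293-ATXN2-FFLuc wells are read for fluorescence at 405 nm excitation/525 nm emission as a viability measure, then for Bright-Glo luminescence reflecting ATXN2 expression.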
In the case of `N[C@@H](Cc1cnc[nH]1)C(=O)O`, the “activity change, negative = inhibition” value is 2.74%.
Still for that read-out and setting: the value for `Nc1cc(Cl)c(NC2=NCCN2)c(Cl)c1` was -5.43%; that for `O=C1CCC(c2ccc(-n3ccnc3)cc2)=NN1` was 3.93%; that for `C[C@@H]1C(=O)NC2=Nc3cccc(Cl)c3CN21` was 4.39%.
The same measure, in the same setting: the same measure for `C[N+]1(CCCCC[N+]2(C)CCCC2)CCCC1`: 21.2%.
Take `CNCCC=C1c2ccccc2CCc2ccccc21`: the Potency was 15.8 µM (active).
As for `C[C@]12CC[C@@H]3c4ccc(O)cc4CC[C@H]3[C@@H]1CC[C@@H]2O`, the “activity change, negative = inhibition” value was -9.39%.
On to `COc1cc(NS(C)(=O)=O)ccc1Nc1c2ccccc2nc2ccccc12`, for which the Potency was 0.355 µM (active).
As to `CC1(C)CCC(NC(=O)[C@@H](N)CCC(=O)O)CC1`, the “activity change, negative = inhibition” value was -4.17%.
Still for that read-out and setting: the same measure for `CC(C)COC(=O)OCN1C(=O)CN(CCN2CC(=O)N(COC(=O)OCC(C)C)C(=O)C2)CC1=O`: -2.24%.
